Results filed as inconclusive are left out. The source made the active and inactive calls. The call rests on the fitted dose curve; in most records, active means well fitted curve in the direction sought with a large enough effect; inconclusive means small, poorly fitted or top-dose-only effect, or another doubt; inactive means no such curve, though single readings can be large or run the other way.
target: Single-stranded DNA cytosine deaminase (Homo sapiens) (UniProt Q9GZX7); experiment: Confirmatory (Round 2) qHTS assay for inhibitors of Activation Induced Cytidine Deaminase (AID): AID signals; conditions: AID deamination FRET-based fluorescence assay with UDG, 4 h; series mostly up to 78.4 µM; activity, negative = inhibition: at the top concentration
Sequence (Q9GZX7 whole entry, looked up): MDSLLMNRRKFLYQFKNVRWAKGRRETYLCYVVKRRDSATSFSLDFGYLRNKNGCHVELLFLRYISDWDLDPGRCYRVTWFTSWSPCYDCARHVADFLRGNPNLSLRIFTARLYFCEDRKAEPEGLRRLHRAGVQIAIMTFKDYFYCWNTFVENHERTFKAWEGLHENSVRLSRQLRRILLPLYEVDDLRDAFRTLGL
Text: Assay Provider (PI) Patricia Gearhart Ph.D. National Institute on Aging National Institute of Health (NIH), Bethesda, MD Assay Provider (PI) Rahul Kohli Ph.D. Perelman School of Medicine University of Pennsylvania, Philadelphia, PA Activation-Induced Deaminase (AID) is a cytosine deaminase which converts cytosine into uracil within stretches of ssDNA. The presence of uracil in DNA initiates a cascade of mutagenic DNA repair to introduce point mutations and DNA double strand breaks. Specific targeting of AID to the immunoglobulin heavy chain loci (Igh) promotes mutagenesis in the antibody variable region for somatic hypermutation (SHM) or switch regions leading to class switch recombination (CSR). However, AID also plays a role in accumulating unnecessary mutations across the genome. Mis-targeting of AID results in the initiation of tumor development and leads to greater drug resistance among cancer cells when continually expressed. To identify an AID inhibitor, a small molecule library will be screened in collaboration with NCATS core facility at NIH. To confirm biological function, inhibitors will be examined in an in vitro murine B-cell activation assay and subsequent secondary validation screens. Top molecules will be further screened to identify inhibitory efficacy against a wild type primary splenocytes assay. Using these approaches, we hope to identify a small molecule with great efficacy and low toxicity for use as a molecular probe to further characterize AID's intricacies, or even as a therapeutic. A FRET based analysis of cytosine deamination, was developed to identify potential inhibitors of AID catalytic activity. This screen has two signal output, Read 1 evaluates the AID inhibition response. The second readout (Read 2) evaluates UDG response and is uses as a counterscreen to exclude false positive inhibitors. Inhibition in AID and inactivity in the UDG signal is the desired outcome for this assay.
PROTOCOL TABLE SEQUENCE No. (e.g., 1, 2, 3, etc.); PARAMETER (e.g., Cells, Incubation, Reagent, etc.); VALUE; DESCRIPTION 1a; Reagent; 3 uL; [4/3x] 1 uM AID/2.67 U/mL UDG 1b; Reagent; 3 uL; 2 U/mL UDG 1c; Reagent; 3 uL; 1 uM AID 2a; Compound; 46 nL; Follow-up plates (0.64 uM - 10 mM) 2b; Control; 46 nL; ATA ([…] - 10 mM) 3; Time; 10 min; incubation at room temperature 4; Reagents; 1 uL; [4x] 250 nM DJC20 / 250 nM DJC23 [Substrate] 5; Time; 4 hr; incubation at room temperature 6; Reagent; 4 uL; [2x] 250 mM NaOH 7; Time; 15 sec; centrifuge at 1000 rpm 8; Time; 30 min; incubation at room temperature 9a; Detection; fluorescence (Read 1: AID); EnVision (PerkinElmer) plate reader, 540 excitation and 590 emission filters 9b; Detection; fluorescence (Read 2: UDG); EnVision (PerkinElmer) plate reader, 560 excitation and 665 emission filters NOTES (numbers refer to sequence above) 1a; Reagents were dispensed in a medium-binding black solid-bottom Greiner plates (789176F) using a BioRptr liquid dispenser. Dispense 3 uL of [4/3x] 1 uM AID (provided by Kohli lab) and [4/3x] 2 U/mL UDG (NEB M0280L) into columns 1, 2, 5 to 48. 1b; Dispense 3 uL of [4/3x] 2 U/mL UDG into column 3. 1c; Dispense 3 uL of [4/3x] 1 uM AID into column 4. 2a; Compound (7-points [uM]: 0.64; 3.2; 16; 80; 400; 2,000; 10,000; […]) double pin-transferred (Dip Factor = 2) using the Kalypsys (Wako USA) pintool equipped with a 1536 pinhead for a final concentration range of 7.32 nM - 114 uM. 2b; 10 mM Aurintricarboxylic Acid (Sigma A1895) (ATA, 8-point, n = 2, 1:2.5 dilution in column 2) double pin-transferred (Dip Factor = 2) using the Kalypsys (Wako USA) pintool equipped with a 1536 pinhead for a [final] range of 186 nM - 114 uM. 3; Room temperature incubation. 4; Dispense 1 uL of substrate mixture from the Kohli lab [4x] […] DJC20 and [4x] 250 nM DJC23 into columns 1 to 48 . 5; Room temperature incubation. 6; Dispense 4 uL of substrate mixture [2x] 250 mM NaOH into columns 1 to 48. 7; Centrifugation step to remove bubbles. […]

activity, negative = inhibition, inactive:
O=c1cc2nc(-c3ccccc3)nc(SCCCn3ccnc3)n2[nH]1 -1.78%
Cn1ccnc1CCSc1nc(-c2ccccc2)nc2cc(=O)[nH]n12 -3.59%
Cc1noc(C)c1CCSc1nc(-c2ccccc2)nc2cc(=O)[nH]n12 -15.9%
O=c1cc2nc(-c3ccccc3)nc(SCCN3CCC(F)(F)CC3)n2[nH]1 -9.2%
CN1CCN(CCCSc2nc(-c3ccccc3)nc3cc(=O)[nH]n23)CC1 -1.4%
O=c1cc2nc(-c3ccccc3)nc(SCCCc3ccncc3)n2[nH]1 -7.64%

Potency, active:
O=C(O)C1=CC(=C(c2ccc(O)c(C(=O)O)c2)c2ccc(O)c(C(=O)O)c2)C=CC1=O 2.24 µM

— PubChem BioAssay AID1347433 (National Center for Advancing Translational Sciences (NCATS), 2020)
